Assay outcomes as filed in PubChem BioAssay.
An excerpt weighted towards active compounds, which were near 9.9% of everything screened.
SW480 rerep: DNA re-replication induction in SW480 cells; Potency, µM (doses to about 46.1 µM), for the others: at the highest dose re-replication activation, hits mostly activators; 340,000 compounds, 1.8% hits; AID 624297; SW480 DNA re-replication, Hoechst DNA content imaging, 48 h; also: potency is read from the fitted curve at half-maximal effect; % of control where 0% means no effect; nearly all actives have a fitted effect of over 55% in size
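Readout is total intensity of Hoechst-stained nuclei, excited at 405 nm and collected at 500-530 nm. Compound treatment lasted 48 hr at 37 C in 5% CO2 before staining.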
KB-V1 MDR tox: kills drug-selected multidrug resistant KB-V1 cells | KB-V1 MDR cells viability, CellTiter-Glo, 72 h | Potency, µM (top dose mostly 46.1 µM), most hits filed as cytotoxic | AID 1347076 | 400,000 compounds, 3.4% hits; also: potency is read from the fitted curve at half-maximal effect; % is scaled to controls: 0 for no effect and ±100 for the full control effect; nearly all actives have a fitted effect of over 60% in size
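In this primary screen, KB-V1 cells overexpressing P-gp are incubated with library compounds (lowest to highest concentration) for 72 h at 37 degrees C before a luminescent ATP viability read.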
IL1B secr inh: blocks inflammasome-driven IL-1 beta release; 360,000 compounds, 4.7% hits; AID 743279; activity change, % at 57.5 µM; THP-1 LPS/ATP IL-1B secretion, AlphaLISA, 16 h; hits give low values; in the data active = activity change below about -50%; inconclusive = mostly about -30% to -49%; also: % is scaled to controls: 0 for no effect and ±100 for the full control effect
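THP-1 cells pretreated 1 hr with compounds (up to 57.5 uM final), then stimulated with LPS (250 ng/mL final) plus ATP (1.25 mM final); secreted IL-1B measured by AlphaLISA after 16 hr, decreased signal indicating inhibition.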
KB-3-1 tox: KB-3-1 parental cell cytotoxicity; KB-3-1 viability, CellTiter-Glo ATP luminescence, 72 h; Potency, µM (series often up to 46.1 µM), usual class: cytotoxic; 400,000 compounds, 1.4% hits; AID 1347075; also: potency is read from the fitted curve at half-maximal effect; % is scaled to controls: 0 for no effect and ±100 for the full control effect; nearly all actives have a fitted effect of over 60% in size
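Viability of parental KB-3-1 cells, measured by CellTiter-Glo luminescence, followed a 72 h incubation at 37 °C with pinned compounds in phenol-red-free DMEM containing 10% FBS.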
MCF10A rereplic: DNA re-replication induction in MCF 10a cells; MCF 10A DNA re-replication, Hoechst nuclear intensity, 48 h; Potency, µM (series often up to 46.1 µM), without a hit: top-dose activity, positive = re-replication, hits mostly activators; 350,000 compounds, 2.9% hits; AID 624296; also: potency is read from the fitted curve at half-maximal effect; % of control where 0% means no effect; nearly all actives have a fitted effect of over 50% in size
An asterisk follows results filed as active; i = inactive; ? = inconclusive; . = no result given; ! = not active in a repeat; [ ] = another dose, or the depositor's remark. Unless noted, calls follow the shape of the dose curve; as a rule, active = well fitted curve in the direction sought with a large enough effect; inconclusive = small, poorly fitted or top-dose-only effect, or another doubt; inactive = no such curve, though single readings can be large; an effect the other way counts as inactive or inconclusive.

SMILES | SW480 rerep | KB-V1 MDR tox | IL1B secr inh | KB-3-1 tox | MCF10A rereplic
Cc1cc(C)c2nc(SCC(=O)Nc3ccccc3N3CCOCC3)c(C#N)cc2c1 | -6% | i | 41 | i | 2%
COc1ccc(OC)c(Nc2nc(NCc3ccco3)c3ccccc3n2)c1 | ? | ? | -97* | i | ?
O=C(Nc1cc(Cl)ccc1O)c1snnc1-c1ccccc1 | 1% | 8.2µM* | -90* | 18µM* | ?
CCc1nc2ccc(C(=O)N(CC)CCN(C)C)cn2c1N(C)C(=O)c1cccc(OC)c1 | . | i | 3 | i | .
O=c1c2ccccc2nc(/C=C/c2ccc(O)cc2)n1CCc1ccccc1 | ? | 15µM* | -27 | i | 23µM*
Nc1cc(N2CCOCC2)c(Cl)cc1[N+](=O)[O-] | 2% | 6.5µM* | 21 | i | 1%
COc1ccc(NC(=O)C2CCN(c3nc(-c4ccc(OC)cc4)no3)CC2)cc1 | -9% | i | -4 | i | 29%
CCN(CC(=O)Nc1ccccc1OC)C(=O)COc1ccc2ccccc2c1 | -14% | 15µM* | 4 | i | 1%
CCOC(=O)c1c(C)oc2nc(C)nc(N3CCN(c4cccc(C(F)(F)F)c4)CC3)c12 | . | 16µM* | . | ? | .
Cc1cccc(N(CC(=O)N2CCCCCC2)S(C)(=O)=O)c1 | 11% | i | -13 | i | -1%
COc1cc(C(C(=O)NC2CCCCC2)N(Cc2cccs2)C(=O)Cc2c[nH]c3ccccc23)cc(OC)c1OC (centres undefined) | -8% | 16µM* | -23 | ? | 7%
c1ccc(CN2CCN(c3nc(NCc4ccco4)c4ccccc4n3)CC2)cc1 | ? | 3.7µM* | -64* | ? | ?
O=C(NCc1ccccc1Cl)c1ccc(S(=O)(=O)Nc2cccc(C(F)(F)F)c2)cc1 | -3% | ? | 80 | i | 18%
Cc1ccc(S(=O)(=O)N2CCN(C(=O)COC(=O)CCOc3ccccc3)CC2)c(C)c1 | ? | i | -3 | i | 29%
COc1ccc(N2C[C@H](CSC)[C@@H](CC(=O)Nc3ccc(Br)cc3)C2=O)cc1 | . | 8.2µM* | -23 | i | .
COc1cc(OC)cc(C(=O)NCC(=O)N2CC=C(c3ccccc3)CC2)c1 | 7.3µM* | 7.3µM* | 14 | 5.8µM* | ?
COc1cccc(-c2cnc(C(O)c3ccc(-c4ccccc4)cc3)[nH]2)c1 (centres undefined) | . | ? | 4 | ? | .
Cc1ccc(S(=O)(=O)c2nc(S(C)(=O)=O)sc2N2CCC(C)CC2)cc1 | ? | i | -84* | i | ?
COc1ccc(CNC(=O)c2ccc(-n3ccnc3)c3ccoc23)cc1OC | . | i | -16 | i | .
Cc1ccc(S(=O)(=O)n2nc(-c3ccccc3)nc2NCc2ccccc2Cl)cc1 | . | i | . | i | .
CCOc1ccc(NC(=O)Cn2cc(S(=O)(=O)N3CCN(c4ccccc4F)CC3)c3ccccc3c2=O)cc1 | . | i | . | i | .
COc1ccc(CNc2nc3ccccc3n2CCN2CCOCC2)cc1 | 0% | i | -10 | i | ?
CCN(CC)c1ccc2c(C)c(CN3CCOCC3)c(=O)oc2c1 | 21µM* | i | -21 | i | 5.8µM*
C[C@H](NC(=O)c1[nH]cnc1C(=O)Nc1ccc(Cl)cc1)c1ccccc1 | -31%[9.22 µM] | ? | -24 | ? | 16µM*
O=C(Nc1ccccc1Br)c1ccccc1-c1ccccc1 | 16µM* | ? | 13 | 7.3µM* | 13µM*
COc1ccc(NC(=S)N2CCN(Cc3ccccc3)CC2)cc1 | -2% | i | 6 | i | 6%
CCN(Cc1ccccc1)c1ncnc2c1cnn2-c1ccc(F)cc1 | . | ? | . | i | .
Cc1cccc(NC(=O)CSc2nnc(-c3ccccc3C)o2)c1 | -11% | ? | 0 | i | 1%
COc1cc(OC)cc(Oc2ccc(S(=O)(=O)N3CCCCC3)cc2[N+](=O)[O-])c1 | -87% | i | -99* | i | 19%
COCCN(C(=S)Nc1ccc(Cl)cc1OC)C1CCN(C(C)=O)CC1 | 1% | i | -15 | i | -6%
